Source: PubChem BioAssay
Pf Dd2 growth = inhibitors of Plasmodium falciparum Dd2 growth | 120,000 tested, 4.3% active | Potency, µM (doses to about 28.9 µM), for inactives: top-dose activity, negative = inhibition, hits mostly inhibitors | P. falciparum Dd2 growth, SYBR Green, 72 h; active = well fitted inhibition curve with a large enough effect;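 note: plate controls were DMSO vehicle for no effect and reference drug for full effect; nearly all actives have a fitted effect of over 65% in size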
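Readout: SYBR Green fluorescence, 485 nm excitation, 535 nm emission, after ~16 h lysis at 37C. Before that, Dd2-infected red cells (2.5% hematocrit) grew 72 h with compound, 29 uM top final concentration.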
Active calls of the source: *; i = inactive; [ ] = remark or other dose. The full list was thinned out, with hits kept by preference. Potency is the fitted concentration of half-maximal effect.

SMILES	Pf Dd2 growth
COc1ccc(-c2nc(C(C)C)nc3c2CCN(C(=O)c2ccccc2Cl)CC3)cc1	10µM*
c1ccc2ncc(CNC[C@H]3COCc4nc5ccccc5n43)cc2c1	-26%[44.1 µM]
CCc1cc(C(=O)Nc2cnn(Cc3ccccc3C)c2)no1	0%
CCCNC(=O)CC(c1ccc(OC)c(OC)c1)c1c[nH]c2c(CC)cccc12 (configuration not stated)	-11%
Cc1ccc2nc(-c3ccc(C)c(NC(=O)CSc4ccc(Cl)cc4)c3)oc2c1	0%
Cc1cc(C)c2c(=O)cc(C(=O)Nc3sc4c(c3C(=O)NCc3cccnc3)CCCC4)oc2c1	27%
CS(=O)(=O)N1CCCN(C(=O)CCCc2ccccc2)c2ccccc21	3%
Cc1cccc(C(=O)N2CC(=O)N(c3cccc(Cl)c3)CC2C)n1 (configuration not stated)	4%
Cc1cc(=O)n(CC(=O)Nc2ccc(C)c(C)c2)c(N(C)Cc2ccccc2)n1	i
CSc1ccc(CCNC(=O)c2ccc3c(c2)c(C)c(C)n3Cc2ccc(F)cc2)cc1	9%
Cc1cnc(CC2CCN(C(=O)c3nn(C)c4ccccc34)C2)n1CC1CC1 (configuration not stated)	i
O=C(Nc1ccc(Br)cc1)c1ccc(F)c(S(=O)(=O)NC2CCCCCC2)c1	1.3µM*
CC1(c2ccccc2)N(Cc2ccccc2F)C(=O)OC12CCN(C(=O)CN1CCOCC1)CC2 (configuration not stated)	i
COCCCNc1ccc2nnc(-c3ccc(F)cn3)n2n1	-1%[44.1 µM]
CNC(=O)[C@@H]1CN(C(=O)c2cnc(C)cn2)C[C@H]1c1n[nH]c(C)n1	9%
O=C(O)CCNC(=O)N1CCCC(c2cccc(C(=O)O)c2)C1 (configuration not stated)	2%
Cc1ccc(CN2CCC(C3CCN(S(C)(=O)=O)CC3)C2)o1 (configuration not stated)	i
COc1ccc(CNC(=O)C[C@@H]2C[C@H]3O[C@H](CNC(=O)NCc4ccccc4)[C@@H](O)[C@H]3O2)cc1	9%
O=C(NC1CCCN(C(=O)C2CC2)C1)c1cccc(Cn2cccn2)c1 (configuration not stated)	2%
O=C(Cc1cccc(F)c1)N1CCCN(c2cc(-c3ccc(Cl)cc3)[nH]n2)CC1	i
Cc1ccc(-c2nc3c(cnn3-c3ccccc3)c(=O)n2-c2ccc(Cl)cc2)cc1	i
CCOCC1(C)COc2ccc(C(=O)Nc3cccc(N(C)C)c3)cc2N1 (configuration not stated)	3.2µM*
O=C(Cc1cccc(F)c1)N1CCCC(c2nc(C3CCOCC3)no2)C1 (configuration not stated)	21%
COc1ccc(CC(=O)N[C@H](C)c2onc(C)c2C(=O)O)cc1	49%[44.1 µM]
CN(C)C(=O)c1cc2c(s1)CCC(C(=O)N1CCN(c3cccc(Cl)c3)CC1)C2 (configuration not stated)	5µM*
SMILES	Pf Dd2 growth
CCc1ccc(C(=O)c2cn(CC(=O)Nc3ccc(F)c(F)c3)c3cc(OC)c(OC)cc3c2=O)cc1	i
CCC(=O)NCC(c1ccc2c(c1)OCO2)N1CCN(c2ccccc2)CC1 (configuration not stated)	-4%
CCn1cc(-c2ccncc2)cc1C(=O)NCc1ccc(SC)cc1	i
CC(C)=CCn1c(-c2ccccc2Cl)cn2cc(C(=O)NCC(C)O)nc2c1=O (configuration not stated)	10µM*
COc1ccccc1CC(=O)N[C@@H]1CN(C)C[C@H]1CN(C)C	0%
CCc1ccc2oc(C(=O)NCC(c3ccc(OC)cc3)N3CCCCC3)c(C)c2c1 (configuration not stated)	10µM*
O=C(NCC1CCCCC1)C1(CCO)CCN(c2ncccn2)C1 (configuration not stated)	9%
CCN(C(=O)CSc1nc(-c2ccccc2)no1)c1ccccc1	3.2µM*
COC(=O)C1=CN(CC(=O)Nc2ccc(C)cc2Cl)S(=O)(=O)N=C1C	79%
COc1ccccc1Nc1c2c(nc3ccc(NC(=O)c4cccc(F)c4)cc13)CCCC2	3.2µM*
Cc1cccc(CC(=O)N2CCC(Nc3cccn4ncnc34)CC2)c1	11µM*
CCOC(=O)c1ccccc1NC(=O)Cn1c(=O)n(-c2ccc(CC)cc2)c(=O)c2c(C)c(C(=O)N(C)C)sc21	-21%
COc1ccc(-n2nc(C3CCCN(Cc4cccc5ccccc45)C3)[nH]c2=O)cc1 (configuration not stated)	-18%
COc1ccc(C2=C(C(C)=O)Sc3nnc(-c4ccc(C)cc4)n3N2C(C)=O)cc1OC	2.5µM*
COc1ccc(Cn2c(SCc3ccc(C(=O)NC4CCCC4)cc3)nc3ccncc32)cc1	-13%
CCN(Cc1ccccc1)c1nc2c(S(=O)(=O)c3ccccc3)nnn2c2ccc(Cl)cc12	6.3µM*
CCCNC(=O)C1CCN(c2ncnc3c2nc2n3CCCCC2)CC1	-9%
CCNC(=O)[C@@H]1C[C@H](NC(=O)c2ccc(CC)s2)CN1C1CCOCC1	-8%
Cc1cc(CNC(=O)[C@@H]2CCC[C@@H](NCc3nccn3C)CN(C)C(=O)C2)no1	6%[44.1 µM]
COCCC1(NC(=O)c2ccccc2)CCN(Cc2cn[nH]c2-c2cccs2)CC1	8.9µM*
Cn1cc(C(=O)NCCc2noc(-c3ccncc3)n2)cn1	0%
CC1=Nc2cc(C(=O)NC3CCCC3)ccc2Sc2ccc(C)cc21	-17%
CCN(CC)CCNC(=O)C1CCCN(c2ncnc3onc(C)c23)C1 (configuration not stated)	-9%
CS(=O)(=O)N1CCOC(Cn2ccnc2-c2ccc(CO)o2)C1 (configuration not stated)	-3%
c1ccc(-c2n[nH]c(CC3CCNC3)n2)cc1 (configuration not stated)	12%
SMILES	Pf Dd2 growth
COCCN1CCCC2(CCN(C(=O)Cn3cccnc3=O)C2)C1=O (configuration not stated)	1%
CCCc1ccc(S(=O)(=O)N(CCC)CC2CCOC2)cc1 (configuration not stated)	22%[5.79 µM]
COc1ccc(Nc2ncc(-c3cccnc3)c3c2OCC3)cc1	i
CCOc1ccc(NS(=O)(=O)c2cc(Br)cc3c2N(C(=O)C2CC2)CC3)cc1	35%
Cc1ccc(C)c(NC(=O)Cn2c(N3CCN(c4ccccc4)CC3)nc(C)cc2=O)c1	-42%
Cc1ccc(CN2CCCCCNC(=O)CC2c2ccccc2)o1 (configuration not stated)	-4%
CCc1ccc(NC(=O)N2CCN(C)C3(CCC(=O)N(C)CC3)C2)cc1 (configuration not stated)	-8%
CC(=O)NC[C@H]1O[C@H](Cc2cc(-c3ccc(F)cc3)on2)CC[C@@H]1O	i
CS(=O)(=O)N1CCC(N2C(=O)C(OCC3CC3)C23CCCCC3)CC1 (configuration not stated)	-20%
O=C(CN1CCCc2nc(-c3ccccc3)ncc2C1=O)NCCCN1CCCC1=O	-21%
COc1ccc(CNC(=O)C2Cn3cccc3C(=O)N2C)cc1OC (configuration not stated)	i
COc1ccccc1-c1ncc2c(n1)OCCN(c1cccc(C(F)(F)F)c1)C2=O	i
CCN(CC)Cc1nc(C2(O)CCN(C)CC2)cs1	3%[44.1 µM]
Cc1ccc(C2=NC3(CCN(C(=O)c4ccccc4C)CC3)ON2)cc1	6.3µM*
O=C(Nc1cccc(-c2cccc(Cl)c2)c1)C1CCN(Cc2cccc(O)c2)CC1	4µM*
